27 compounds from article PMC5540273 (PLoS ONE, 2017) can be followed below.
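Further: KINOMEscan kinase panel screen.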

In the first assay the test system is MAP3K15. The settings on record: concentration: 1 μM,replicates: in singlicate; n = 1.
In the case of `Cl.Cl.Nc1nc(-c2ccc3c(N)n[nH]c3c2)cc(N2CCCC(NC(=O)c3ccccc3)C2)n1` (stereo not drawn) [GSK2286775], the “%Inh” value came out at 0%.
`CC(C)Nc1cc(-c2ccc3c(N)n[nH]c3c2)nc(N)n1` [GSK2221681]: the “%Inh” value is 0%.
For `COc1ccc(C[C@@H](CN)NC(=O)c2cc(Br)c(-c3ccnc4[nH]ccc34)s2)cc1.Cl.Cl` [GSK1389063], the “%Inh” value came to 7%.
As for `C[C@H]1Oc2cc(cnc2N)-c2c(nn(C)c2C#N)CN(C)C(=O)c2ccc(F)cc21`, the “%Inh” value was determined as 0%.
Take `Cc1ccc2c(-c3ccncc3)c(-c3ccc(F)cc3)nn2c1.Cl` [GW461484]: the “%Inh” value was found to be 0%.
On the same count and under the same terms, next, `C=CC(=O)Nc1cc2c(Nc3ccc(F)c(Cl)c3)ncnc2cc1OCCCN1CCOCC1` [GW781483]: 0%; `CNC(=O)c1ccccc1Sc1ccc2c(/C=C/c3ccccn3)n[nH]c2c1`: 0%.
Same read-out and setting: next, `C[C@@H](Oc1cc(-c2cnn(C3CCNCC3)c2)cnc1N)c1c(Cl)ccc(F)c1Cl`: 28%.
Consider `CCN(CC)CCOc1ccc(Nc2ncc3cc(-c4c(Cl)cccc4Cl)c(=O)n(C)c3n2)cc1` [SB-601273], for which the “%Inh” value is reported as 0%.
Same read-out and setting: for `CN(C)CCOc1ccc(-c2cc(-c3c[nH]nc3-c3ccccn3)ccn2)cc1` [GW835314] the value was 12%; for `Cl.Oc1cc(-c2nc(-c3ccccc3)[nH]c2-c2ccncc2)ccc1Cl` [SB-386023], 18%.
On the same count and under the same terms, next, `CC(C)N1C(=O)Cc2cc(Nc3ncc(C(F)(F)F)c(NCc4cccc(S(C)(=O)=O)c4)n3)ccc21`: 42%; `O=C(NCCNc1ccnc(NCc2ccc(F)cc2)n1)c1cc2ccccc2s1` [GSK1379944]: 0%.
Still for that read-out and setting: for `CCn1c(-c2nonc2N)nc2c(C#CC(C)(C)O)nc(OCCN)cc21.Cl.Cl` [GSK902056] the value was 2%; for `NC(=O)c1cc(-c2ccccc2)cc2c(C3CCNCC3)c[nH]c12` [GSK301362], 9%; for `CCN(CC)CCCCNc1ncc2cc(-c3c(Cl)cccc3Cl)c(NC(=O)NC(C)(C)C)nc2n1`, 0%.
On to `Nc1nc(Nc2ccccc2)cc(-c2ccc3c(N)n[nH]c3c2)n1` [GSK2225749], for which the “%Inh” value is listed as 10%.
In the case of `Cc1occc1-c1nc(N)c(OC[C@@H](N)Cc2c[nH]c3ccccc23)cc1-c1cc2c(C)n[nH]c2cn1` [GSK1660450], the “%Inh” value was found to be 20%.
Take `Cl.Cl.NC[C@H](CC1CCCCC1)NC(=O)c1cc(Br)c(-c2ccnc3[nH]ccc23)s1` [GSK1581427]: the “%Inh” value turned out to be 88%.
In the case of `Cc1n[nH]c2ccc(-c3cc(OC[C@@H](N)Cc4ccccc4)cnc3-c3ccoc3)cc12.O=C(O)C(F)(F)F.O=C(O)C(F)(F)F` [GSK507358], the “%Inh” value was found to be 0%.
On the same count and under the same terms, for `C[C@@H]1CCN(C(=O)CC#N)C[C@@H]1N(C)c1ncnc2[nH]ccc12` the value was 0%; for `O=C(NCCCN1CCOC1=O)c1cnc(NCc2cc(Cl)ccc2Cl)nc1NC1CCCC1`, 0%; for `Cc1cc(C(=O)Nc2ccc(Oc3ccc4nc(NC(=O)C5CC5)cn4n3)cc2)nn1-c1ccccc1`, 0%.
Same read-out and setting: for `Cc1ccc(-n2nc(C(C)(C)C)cc2NC(=O)Nc2ccc(OCCN3CCOCC3)c3ccccc23)cc1` [GW839464] the value was 0%.
Consider `Cc1cc2cn[nH]c2cc1-c1cccc2c(N)c(C(N)=O)nnc12`, for which the “%Inh” value worked out at 82%.
The same measure, in the same setting: next, `Cl.Cl.NC[C@H](Cc1ccc(C(F)(F)F)cc1)NC(=O)c1cc(Br)c(-c2ccnc3[nH]ccc23)s1` [GSK1487252]: 0%; `CN(C)CC(O)COc1ccc(Nc2nccc(-c3cnn4nc(N5CCOCC5)ccc34)n2)cc1` (stereo not drawn) [GW767488]: 59%.

The next assay deals with MAP3K1. The note with it: concentration: 1 μM,replicates: in singlicate; n = 1.
As to `Cl.Cl.Nc1nc(-c2ccc3c(N)n[nH]c3c2)cc(N2CCCC(NC(=O)c3ccccc3)C2)n1` (stereo not drawn) [GSK2286775], the “%Inh” value is listed as 15%.
Regarding `CC(C)Nc1cc(-c2ccc3c(N)n[nH]c3c2)nc(N)n1` [GSK2221681], the “%Inh” value was found to be 0%.
Same read-out and setting: next, `COc1ccc(C[C@@H](CN)NC(=O)c2cc(Br)c(-c3ccnc4[nH]ccc34)s2)cc1.Cl.Cl` [GSK1389063]: 3%.
On the same count and under the same terms, for `C[C@H]1Oc2cc(cnc2N)-c2c(nn(C)c2C#N)CN(C)C(=O)c2ccc(F)cc21` the value was 58%; for `Cc1ccc2c(-c3ccncc3)c(-c3ccc(F)cc3)nn2c1.Cl` [GW461484], 13%; for `C=CC(=O)Nc1cc2c(Nc3ccc(F)c(Cl)c3)ncnc2cc1OCCCN1CCOCC1` [GW781483], 0%.
Take `CNC(=O)c1ccccc1Sc1ccc2c(/C=C/c3ccccn3)n[nH]c2c1`: the “%Inh” value was 18%.
Turning to `C[C@@H](Oc1cc(-c2cnn(C3CCNCC3)c2)cnc1N)c1c(Cl)ccc(F)c1Cl`, the “%Inh” value stood at 68%.
Consider `CCN(CC)CCOc1ccc(Nc2ncc3cc(-c4c(Cl)cccc4Cl)c(=O)n(C)c3n2)cc1` [SB-601273], for which the “%Inh” value was 17%.
Still for that read-out and setting: for `CN(C)CCOc1ccc(-c2cc(-c3c[nH]nc3-c3ccccn3)ccn2)cc1` [GW835314] the value was 24%.
Still for that read-out and setting: for `Cl.Oc1cc(-c2nc(-c3ccccc3)[nH]c2-c2ccncc2)ccc1Cl` [SB-386023] the value was 24%; for `CC(C)N1C(=O)Cc2cc(Nc3ncc(C(F)(F)F)c(NCc4cccc(S(C)(=O)=O)c4)n3)ccc21`, 0%; for `O=C(NCCNc1ccnc(NCc2ccc(F)cc2)n1)c1cc2ccccc2s1` [GSK1379944], 68%.
For `CCn1c(-c2nonc2N)nc2c(C#CC(C)(C)O)nc(OCCN)cc21.Cl.Cl` [GSK902056], the “%Inh” value came out at 11%.
For `NC(=O)c1cc(-c2ccccc2)cc2c(C3CCNCC3)c[nH]c12` [GSK301362], the “%Inh” value was 18%.
The same measure, in the same setting: for `CCN(CC)CCCCNc1ncc2cc(-c3c(Cl)cccc3Cl)c(NC(=O)NC(C)(C)C)nc2n1` the value was 23%.
Still for that read-out and setting: for `Nc1nc(Nc2ccccc2)cc(-c2ccc3c(N)n[nH]c3c2)n1` [GSK2225749] the value was 10%.
The same measure, in the same setting: next, `Cc1occc1-c1nc(N)c(OC[C@@H](N)Cc2c[nH]c3ccccc23)cc1-c1cc2c(C)n[nH]c2cn1` [GSK1660450]: 21%; `Cl.Cl.NC[C@H](CC1CCCCC1)NC(=O)c1cc(Br)c(-c2ccnc3[nH]ccc23)s1` [GSK1581427]: 14%.
As to `Cc1n[nH]c2ccc(-c3cc(OC[C@@H](N)Cc4ccccc4)cnc3-c3ccoc3)cc12.O=C(O)C(F)(F)F.O=C(O)C(F)(F)F` [GSK507358], the “%Inh” value was found to be 6%.
Same read-out and setting: next, `C[C@@H]1CCN(C(=O)CC#N)C[C@@H]1N(C)c1ncnc2[nH]ccc12`: 0%; `O=C(NCCCN1CCOC1=O)c1cnc(NCc2cc(Cl)ccc2Cl)nc1NC1CCCC1`: 1%; `Cc1cc(C(=O)Nc2ccc(Oc3ccc4nc(NC(=O)C5CC5)cn4n3)cc2)nn1-c1ccccc1`: 0%.
On the same count and under the same terms, next, `Cc1ccc(-n2nc(C(C)(C)C)cc2NC(=O)Nc2ccc(OCCN3CCOCC3)c3ccccc23)cc1` [GW839464]: 0%.
For the compound `Cc1cc2cn[nH]c2cc1-c1cccc2c(N)c(C(N)=O)nnc12`, the “%Inh” value is recorded as 31%.
Still for that read-out and setting: for `Cl.Cl.NC[C@H](Cc1ccc(C(F)(F)F)cc1)NC(=O)c1cc(Br)c(-c2ccnc3[nH]ccc23)s1` [GSK1487252] the value was 10%.
The same measure, in the same setting: next, `CN(C)CC(O)COc1ccc(Nc2nccc(-c3cnn4nc(N5CCOCC5)ccc34)n2)cc1` (stereo not drawn) [GW767488]: 63%.
